Values joined by “and” are separate entries in the source; they are usually repeats but may differ in a detail not shown here. Equal entries are not always repeated. Inconclusive results are not listed. Active and inactive are the calls of the source. Calls follow the shape of the dose curve; as a rule, active = well fitted cell-killing curve with a large enough effect; inconclusive = small, poorly fitted or top-dose-only effect, or effect the other way; inactive = flat fitted curve, though single readings scatter.
% is scaled to controls: 0 for no effect and ±100 for the full control effect; potency is read from the fitted curve at half-maximal effect.

For this assay, the system named is PA-1. Put plainly: Primary qHTS to identify gynecologic anti-cancer compounds using libraries of approved drugs and bioactive compounds (AID 1345084). Also: nearly all actives have a fitted effect of over 55% in size. Particulars: Gynecologic cancer cell panel viability, ATPlite luminescence, 48 h; series mostly up to 57.5 µM; activity change, negative = cytotoxicity: at the top concentration. Summed up:
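Five-point cytotoxicity, 48 h drug exposure at 37 C, 5% CO2, on cells seeded 16 h beforehand. ATP content read by ATPlite luminescence.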
(In qHTS, concentration-response curves come from the screen itself.)
As to `O=c1[nH]c2ccccc2n1CCCN1CCC(n2c(=O)[nH]c3cc(Cl)ccc32)CC1`, the “activity change, negative = cytotoxicity” value was -11.3% (inactive).

As to `C[C@]12CCC(=O)C(O)=C1CC[C@@H]1[C@@H]2CC[C@]2(C)C(=O)CC[C@@H]12`, the “activity change, negative = cytotoxicity” value is 22% (inactive). `C#CCOC(C(=O)OCCN(C)C)(c1ccccc1)c1ccccc1`: the “activity change, negative = cytotoxicity” value is 28.6% (inactive). On the same count and under the same terms, as for `CC(C)=CCOc1c2occc2cc2ccc(=O)oc12`, the figure is 16.5% (inactive); as for `CC[N+]1(C)CCCC(OC(=O)C(O)(c2ccccc2)c2ccccc2)C1` (centres undefined), 3.39% (inactive); as for `CCCC(C)(COC(N)=O)COC(=O)NC(C)C` (centres undefined), -0.301% (inactive).

Consider `c1ccc2c(c1)OCC(C1=NCCN1)O2` (centres undefined), for which the Potency was 15.8 µM (active). Take `CNC(=O)N1N=C(c2ccc(N)cc2)c2cc3c(cc2CC1C)OCO3` (centres undefined): the “activity change, negative = cytotoxicity” value is -22.8% (inactive). In the case of `C[C@H]1O[C@@H](O[C@H]2[C@@H](O)C[C@H](O[C@H]3[C@@H](O)C[C@H](O[C@H]4CC[C@@]5(C)[C@H](CC[C@@H]6[C@@H]5CC[C@]5(C)[C@@H](C7=CC(=O)OC7)CC[C@]65O)C4)O[C@@H]3C)O[C@@H]2C)C[C@H](O)[C@@H]1O`, the Potency is 282 nM (active) and 126 nM (active). Regarding `C=C(C)[C@H]1Cc2c(ccc3c2O[C@@H]2COc4cc(OC)c(OC)cc4[C@@H]2C3=O)O1`, the Potency was 1.26 µM (active). Turning to `Cc1cc(SCc2sc(-c3ccc(C(F)(F)F)c(F)c3)nc2C)ccc1OCC(=O)O`, the “activity change, negative = cytotoxicity” value is 9.55% (inactive). For the molecule `CNC(=O)c1ccc(N2C(=S)N(c3ccc(C#N)c(C(F)(F)F)c3)C(=O)C23CCC3)cc1F`, the “activity change, negative = cytotoxicity” value was 11.1% (inactive).

For the molecule `Oc1cc(Cl)ccc1Oc1ccc(Cl)cc1Cl`, the “activity change, negative = cytotoxicity” value was 5.1% (inactive). On the same count and under the same terms, as for `CC(=O)Nc1cc([As](=O)(O)O)ccc1O`, the figure is 23.5% (inactive); as for `C#CCN(C)[C@H](C)Cc1ccccc1`, -2.41% (inactive); as for `CC[C@@H](CO)NC(=O)[C@@H]1C=C2c3cccc4[nH]cc(c34)C[C@H]2N(C)C1`, 0.752% (inactive).

`Oc1ccc(Cl)cc1Cc1ccccc1`: the Potency entry was “inactive”.

Consider `CCC(=O)C(CC(C)N(C)C)(c1ccccc1)c1ccccc1` (centres undefined), for which the “activity change, negative = cytotoxicity” value is -3.99% [at 116 µM] (inactive). Still for that read-out and setting: as for `CC(C)CC(N(C)C)C1(c2ccc(Cl)cc2)CCC1` (centres undefined), the figure is 6.49% (inactive); as for `FC(F)(F)c1cccc(C2=CCN(CCc3ccc4ccccc4c3)CC2)c1`, 4.82% (inactive). The same measure, in the same setting: as for `CN(C)[C@@H]1C(=O)C(C(N)=O)=C(O)[C@@]2(O)C(=O)C3=C(O)c4c(O)cccc4[C@@](C)(O)[C@H]3C[C@@H]12`, the figure is -19% (inactive). For `CCCN1CCC[C@@H]2Cc3nc(N)ncc3C[C@H]21`, the “activity change, negative = cytotoxicity” value was -11.7% (inactive). Still for that read-out and setting: as for `CCCC1CCCCN1` (centres undefined), the figure is 0.84% (inactive). As to `CCC(COC(=O)c1cc(OC)c(OC)c(OC)c1)(c1ccccc1)N(C)C` (centres undefined), the “activity change, negative = cytotoxicity” value was -9.13% (inactive).
